# Data published in PubChem BioAssay (Tox21).
# Inconclusive results are not listed. Values without a mark were called inactive. The call rests on the fitted dose curve; in most records, active means well fitted curve in the direction sought with a large enough effect in the repeat runs; inconclusive means weak or mixed curves; inactive means no such curve, though single readings can be large; an effect the other way counts as inactive or inconclusive.
# Biological target: Luciferin 4-monooxygenase (Photinus pyralis) (UniProt P08659)
# Assay: qHTS assay to identify small molecule inhibitors of firefly luciferase (AID 1224835); further: nearly all actives have a fitted effect of over 25% in size
# Settings: purified P. pyralis luciferase, luminescence inhibition; series mostly up to 115 µM; activity change, negative = inhibition: at the top concentration
# Outline: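 Quantitative HTS format; KM concentrations of both substrates. Purified P. pyralis FLuc activity quantified from luminescence images.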
# On the % scale 0 is the no-effect control and ±100 the full control effect.
# Chain of Luciferin 4-monooxygenase (Photinus pyralis) (P08659 whole entry, looked up): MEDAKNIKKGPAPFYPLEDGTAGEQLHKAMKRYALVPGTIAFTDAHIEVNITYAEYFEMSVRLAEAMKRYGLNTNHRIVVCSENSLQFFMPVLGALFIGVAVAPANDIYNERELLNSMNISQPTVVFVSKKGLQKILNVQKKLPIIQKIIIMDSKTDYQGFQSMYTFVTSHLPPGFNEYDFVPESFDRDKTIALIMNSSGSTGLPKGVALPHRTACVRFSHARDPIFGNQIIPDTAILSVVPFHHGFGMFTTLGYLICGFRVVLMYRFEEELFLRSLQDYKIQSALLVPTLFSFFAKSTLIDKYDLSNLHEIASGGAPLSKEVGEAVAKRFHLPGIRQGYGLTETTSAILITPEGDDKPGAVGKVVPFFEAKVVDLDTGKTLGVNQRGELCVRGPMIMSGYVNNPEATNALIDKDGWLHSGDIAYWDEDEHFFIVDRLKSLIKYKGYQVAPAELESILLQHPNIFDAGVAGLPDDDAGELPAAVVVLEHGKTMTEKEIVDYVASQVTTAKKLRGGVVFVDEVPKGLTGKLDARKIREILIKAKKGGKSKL
row,SMILES,"activity change, negative = inhibition"
1,BrC/C=C/CBr,0.329% [at 23.6 µM]
2,CC(=O)Nc1ncc([N+](=O)[O-])s1,0.231% [at 52.9 µM]
3,O=C(COCCOCCOCC(=O)Nc1c(I)cc(I)c(C(=O)O)c1I)Nc1c(I)cc(I)c(C(=O)O)c1I,1.47% [at 52.9 µM]
4,CC(=O)OC(C)(C)Cc1ccccc1,1.14%
5,CCCCCCCCOC(C)=O,7.9%
6,C=CC(C)(O)CC/C=C(\C)CC (centres undefined),-0.456%
7,FC(F)(F)/C(=N\OCC1OCCO1)c1ccc(Cl)cc1,3.05%
8,CC(Cl)COP(=O)(OCC(C)Cl)OCC(C)Cl (centres undefined),1.21%
9,C=C(C)C(=O)OCCCCCCOC(=O)C(=C)C,-8.58%
10,O=C(O)CCNC(=O)c1ccccc1,4.53% [at 52.9 µM]
11,CCCOCCOCCOCCO,3.96%
12,COCC(=O)Nc1c(I)c(C(=O)NCC(O)CO)c(I)c(C(=O)N(C)CC(O)CO)c1I (centres undefined),0.325% [at 52.9 µM]
13,O=C(O)/C=C/c1ccccc1,-3.25%
14,Cc1oc(=O)oc1CN1CCN(c2cc3c(cc2F)c(=O)c(C(=O)O)c2n3C(C)S2)CC1 (centres undefined),1.28% [at 52.9 µM]
15,Cc1ccc(C(=O)C(=O)O)cc1C,-0.596% [at 52.9 µM]
16,CCCCCCCCCCCCCCCCI,0.965% [at 23.6 µM]
17,N#CCCOCCOCCC#N,-3.15%
18,C=CCOc1c(Br)cc(Br)cc1Br,2.04%

row,SMILES,"activity change, negative = inhibition"
1,SCCSCCS,-2.34%
2,CC1CCC(C(C)(C)S)C(=O)C1 (centres undefined),3.39%
3,CCOC(=O)C(C)(C)C,0.0321%
4,CC(C)COC(=O)CC(C(=O)OCC(C)C)S(=O)(=O)O (centres undefined),0.0907%
5,CCCCC[Si](OCC)(OCC)OCC,2.01%
6,CCC(=O)c1ccc(O)cc1,-1.83% [at 52.9 µM]
7,CCOC(=O)CCc1ccccc1,-0.0333%
8,CCC(C)N (centres undefined),0.373%
9,CCCCC(=O)N(C)C,-0.363%
10,CCCC(C)CC (centres undefined),1.91%
11,CCOC(=O)C(=O)c1csc(NC=O)n1,0.147% [at 52.9 µM]
12,CN(C)CCOCCN(C)CCO,3.55%
13,COc1ccc(/C=N/NC(=O)c2ccncc2)cc1OC,-3.34% [at 52.9 µM]
14,CC(=O)/C=C/c1ccco1,0.7%
15,CC(=O)N(CC(O)CO)c1c(I)c(C(=O)NCC(O)CO)c(I)c(C(=O)NCC(O)CO)c1I (centres undefined),5.06% [at 52.9 µM]
16,C[Si]1(C)N[Si](C)(C)N[Si](C)(C)N1,-0.183%
17,CCCCOC(=O)C(C)OC(=O)CCC (centres undefined),0.0895%
18,O=C1OC(=O)c2ccccc21,2.12%

# Test system: not listed separately
# Assay: qHTS assay to identify small molecule agonists of the constitutive androstane receptor (CAR) signaling pathway - cell viability counter screen (AID 1224836); further: nearly all actives have a fitted effect of over 45% in size
# Settings: HepG2-CYP2B6-hCAR viability, CellTiter-Fluor, 23 h, PK11195 added to every well; series mostly up to 92.4 µM; viability change, negative = cytotoxic: at the top concentration
# Outline: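 Double-stable HepG2 hepatoma cells (hCAR plus CYP2B6-2.2kb) are treated for 23 h at 37 C with test compounds in 15-point concentration series. PK11195 at 0.75 uM final is co-added. Cell viability is quantified by CellTiter-Fluor.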
row,SMILES,"viability change, negative = cytotoxic"
1,BrC/C=C/CBr,0.935% [at 19 µM]
2,CC(=O)Nc1ncc([N+](=O)[O-])s1,-10.3% [at 42.5 µM]
3,O=C(COCCOCCOCC(=O)Nc1c(I)cc(I)c(C(=O)O)c1I)Nc1c(I)cc(I)c(C(=O)O)c1I,9.05% [at 42.5 µM]
4,CC(=O)OC(C)(C)Cc1ccccc1,2.71%
5,CCCCCCCCOC(C)=O,-1.42%
6,CC(C)(c1ccc(Oc2ccc3c(c2)C(=O)OC3=O)cc1)c1ccc(Oc2ccc3c(c2)C(=O)OC3=O)cc1,1.38%
7,FC(F)(F)/C(=N\OCC1OCCO1)c1ccc(Cl)cc1,1.87%
8,C=C(C)C(=O)OCCCCCCOC(=O)C(=C)C,-4.18%
9,CCCOCCOCCOCCO,2.27%
10,O=C(O)/C=C/c1ccccc1,4.13%
11,Cc1ccc(C(=O)C(=O)O)cc1C,0.73% [at 42.5 µM]
12,CCCCCCCCCCCCCCCCI,-8.08% [at 19 µM]
13,N#CCCOCCOCCC#N,2.13%
14,C=CCOc1c(Br)cc(Br)cc1Br,-1.82%
15,SCCSCCS,-1.22%
16,CC1CCC(C(C)(C)S)C(=O)C1 (centres undefined),5.67%
17,CCOC(=O)C(C)(C)C,-0.0957%
18,CC(C)COC(=O)CC(C(=O)OCC(C)C)S(=O)(=O)O (centres undefined),-1.62%
19,CCCCC[Si](OCC)(OCC)OCC,1.51%
20,CCC(=O)c1ccc(O)cc1,1.6% [at 42.5 µM]
21,CCOC(=O)CCc1ccccc1,0.926%
22,CCCCC(=O)N(C)C,0.862%
23,CCOC(=O)C(=O)c1csc(NC=O)n1,4.87% [at 42.5 µM]
24,CN(C)CCOCCN(C)CCO,3.51%
25,COc1ccc(/C=N/NC(=O)c2ccncc2)cc1OC,3.09% [at 42.5 µM]
26,C=CCOC(=O)c1ccc(C(=O)OCC=C)c(C(=O)OCC=C)c1,4.24%
27,CC(=O)N(CC(O)CO)c1c(I)c(C(=O)NCC(O)CO)c(I)c(C(=O)NCC(O)CO)c1I (centres undefined),2.71% [at 42.5 µM]
28,C[Si]1(C)N[Si](C)(C)N[Si](C)(C)N1,-3.44%
29,CCCCOC(=O)C(C)OC(=O)CCC (centres undefined),0.0413%
30,O=C1OC(=O)c2ccccc21,3.14%

# Test system: not listed separately
# Assay: qHTS assay to identify small molecule antagonists of the constitutive androstane receptor (CAR) signaling pathway - cell viability counter screen (AID 1224837); further: nearly all actives have a fitted effect of over 45% in size
# Settings: HepG2-CYP2B6-hCAR viability, CellTiter-Fluor, 23 h, co-treated with 50 nM CITCO; series mostly up to 92.4 µM; activity change, negative = cytotoxicity: at the top concentration
# Outline: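 Counter screen run in HepG2-CYP2B6-hCAR cells: 4 hr settle, compound titration (15 concentrations) with 50 nM CITCO, 23 hr at 37 C/5% CO2, CellTiter-Fluor fluorescence.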
row,SMILES,"activity change, negative = cytotoxicity"
1,BrC/C=C/CBr,-2.33% [at 19 µM]
2,CC(=O)Nc1ncc([N+](=O)[O-])s1,-4.53% [at 42.5 µM]
3,O=C(COCCOCCOCC(=O)Nc1c(I)cc(I)c(C(=O)O)c1I)Nc1c(I)cc(I)c(C(=O)O)c1I,14.8% [at 42.5 µM]
4,CC(=O)OC(C)(C)Cc1ccccc1,3.26%
5,CCCCCCCCOC(C)=O,-0.232%
6,CC(C)(c1ccc(Oc2ccc3c(c2)C(=O)OC3=O)cc1)c1ccc(Oc2ccc3c(c2)C(=O)OC3=O)cc1,2.88%
7,C=CC(C)(O)CC/C=C(\C)CC (centres undefined),2.76%
8,FC(F)(F)/C(=N\OCC1OCCO1)c1ccc(Cl)cc1,4.57%
9,CC(Cl)COP(=O)(OCC(C)Cl)OCC(C)Cl (centres undefined),-2.64%
10,C=C(C)C(=O)OCCCCCCOC(=O)C(=C)C,-0.237%
11,O=C(O)CCNC(=O)c1ccccc1,3.31% [at 42.5 µM]
12,CCCOCCOCCOCCO,-2.24%
13,COCC(=O)Nc1c(I)c(C(=O)NCC(O)CO)c(I)c(C(=O)N(C)CC(O)CO)c1I (centres undefined),1.37% [at 42.5 µM]
14,O=C(O)/C=C/c1ccccc1,0.605%
15,Cc1oc(=O)oc1CN1CCN(c2cc3c(cc2F)c(=O)c(C(=O)O)c2n3C(C)S2)CC1 (centres undefined),3.61% [at 42.5 µM]
16,Cc1ccc(C(=O)C(=O)O)cc1C,2.18% [at 42.5 µM]
17,CCCCCCCCCCCCCCCCI,-13% [at 19 µM]
18,N#CCCOCCOCCC#N,3.21%
19,C=CCOc1c(Br)cc(Br)cc1Br,-0.518%

row,SMILES,"activity change, negative = cytotoxicity"
1,SCCSCCS,1.18%
2,CC1CCC(C(C)(C)S)C(=O)C1 (centres undefined),0.532%
3,CCOC(=O)C(C)(C)C,-1.03%
4,CC(C)COC(=O)CC(C(=O)OCC(C)C)S(=O)(=O)O (centres undefined),-14.3%
5,CCCCC[Si](OCC)(OCC)OCC,8.45%
6,CCC(=O)c1ccc(O)cc1,0.529% [at 42.5 µM]
7,CCOC(=O)CCc1ccccc1,4.65%
8,CCC(C)N (centres undefined),-2.6%
9,CCCCC(=O)N(C)C,-0.817%
10,CCCC(C)CC (centres undefined),-0.279%
11,CCOC(=O)C(=O)c1csc(NC=O)n1,4.48% [at 42.5 µM]
12,CN(C)CCOCCN(C)CCO,-1.77%
13,COc1ccc(/C=N/NC(=O)c2ccncc2)cc1OC,5.4% [at 42.5 µM]
14,C=CCOC(=O)c1ccc(C(=O)OCC=C)c(C(=O)OCC=C)c1,2.48%
15,CC(=O)/C=C/c1ccco1,-0.327%
16,CC(=O)N(CC(O)CO)c1c(I)c(C(=O)NCC(O)CO)c(I)c(C(=O)NCC(O)CO)c1I (centres undefined),1.55% [at 42.5 µM]
17,C[Si]1(C)N[Si](C)(C)N[Si](C)(C)N1,-6.19%
18,CCCCOC(=O)C(C)OC(=O)CCC (centres undefined),3.15%
19,O=C1OC(=O)c2ccccc21,2.34%
